# Test results reported in PubChem BioAssay AID1159580 (chemical genetic matrix, 2015).
# Where “and” joins values, the source holds several entries; their conditions need not be identical. Equal values may be shown once. The whole screen tested about 5,500 compounds, of which about 2,000 (36%) were called active. Not shown: some 18% with an inconclusive outcome. Some of the results follow. Unmarked numbers belong to inactive results. Rule as the data show it: active = normalized growth mostly below about 0.91 (no sharp cut-off); inconclusive = no clear call, values can overlap the other calls; inactive = mostly above about 0.92.
# Assay: chemical genetic growth profiling, strain panel (AID 1159580);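 also: tested at 20 µM; growth read once vehicle control cultures reached saturation at 30 °C; 1 = growth at the plate median or of vehicle wells; lower values mean less growth of the strain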
# Settings: S. cerevisiae deletion strains, growth OD
structure (smiles),measurement,setting,value
CC(C)CCCC(C)C1CCC2C3C[C@@H](O)[C@@]4(O)C[C@@H](O)CC[C@]4(C)C3CC[C@]12C (stereo partly drawn),normalized growth,"locus YAL013W, strain DEP1, active compounds read low",1.01
same,normalized growth,"locus YAL021C, strain ccr4, active compounds read low",0.951
same,normalized growth,"locus YAL026C, strain drs2, active compounds read low",0.843 (active)
same,normalized growth,"locus YAL030W, strain snc1, active compounds read low",0.988
same,normalized growth,"locus YBL061C, strain skt5, active compounds read low",0.986
same,normalized growth,"locus YBR009C, strain hhf1, active compounds read low",0.972
same,normalized growth,"locus YBR021W, strain FUR4, active compounds read low",1.06
same,normalized growth,"locus YBR023C, strain chs3, active compounds read low",0.994
same,normalized growth,"locus YBR171W, strain sec66, active compounds read low",1.01
same,normalized growth,"locus YBR229C, strain ROT2, active compounds read low",1.06
same,normalized growth,"locus YBR231C, strain swc5, active compounds read low",1.01
same,normalized growth,"locus YBR279W, strain paf1, active compounds read low",1.03
same,normalized growth,"locus YCL011C, strain gbp2, active compounds read low",0.997
same,normalized growth,"locus YCL016C, strain dcc1, active compounds read low",0.984
same,normalized growth,"locus YCL029C, strain bik1, active compounds read low",1.04
same,normalized growth,"locus YCL061C, strain MRC1, active compounds read low",0.966
same,normalized growth,"locus YCL069W, strain vba3, active compounds read low",0.984
same,normalized growth,"locus YCR088W, strain abp1, active compounds read low",1
same,normalized growth,"locus YDL005C, strain med2, active compounds read low",0.996
same,normalized growth,"locus YDL035C, strain GPR1, active compounds read low",1.06
same,normalized growth,"locus YDL040C, strain nat1, active compounds read low",1.01
same,normalized growth,"locus YDL074C, strain BRE1, active compounds read low",1.08
same,normalized growth,"locus YDL101C, strain DUN1, active compounds read low",1.03
same,normalized growth,"locus YDL134C, strain PPH21, active compounds read low",0.985
same,normalized growth,"locus YDL185W, strain tfp1, active compounds read low",1.02
same,normalized growth,"locus YDL192W, strain arf1, active compounds read low",0.999
same,normalized growth,"locus YDR001C, strain nth1, active compounds read low",1
same,normalized growth,"locus YDR069C, strain doa4, active compounds read low",0.992
same,normalized growth,"locus YDR101C, strain arx1, active compounds read low",1.03
same,normalized growth,"locus YDR137W, strain rgp1, active compounds read low",0.493 (active)
same,normalized growth,"locus YDR150W, strain NUM1, active compounds read low",1.03
same,normalized growth,"locus YDR162C, strain NBP2, active compounds read low",1.03
same,normalized growth,"locus YDR195W, strain ref2",1.04
same,normalized growth,"locus YDR297W, strain sur2, active compounds read low",0.986
same,normalized growth,"locus YDR318W, strain mcm21, active compounds read low",1.02
same,normalized growth,"locus YDR334W, strain swr1, active compounds read low",1
same,normalized growth,"locus YDR335W, strain msn5, active compounds read low",1
same,normalized growth,"locus YDR388W, active compounds read low",1.01
same,normalized growth,"locus YDR392W, strain spt3, active compounds read low",0.82
same,normalized growth,"locus YDR502C, strain sam2, active compounds read low",1.02
same,normalized growth,"locus YEL003W, strain gim4, active compounds read low",0.974
same,normalized growth,"locus YEL037C, strain rad23, active compounds read low",1
same,normalized growth,"locus YEL061C, strain CIN8 (second series), active compounds read low",0.999
same,normalized growth,"locus YER015W, strain faa2, active compounds read low",0.987
same,normalized growth,"locus YER016W, strain bim1, active compounds read low",0.994
same,normalized growth,"locus YER110C, active compounds read low",1.03
same,normalized growth,"locus YER111C, strain swi4, active compounds read low",0.987
same,normalized growth,"locus YER155C, strain BEM2 (second series), active compounds read low",0.972
same,normalized growth,"locus YER155C, strain BEM2, active compounds read low",1
same,normalized growth,"locus YER167W, strain BCK2, active compounds read low",1.04
same,normalized growth,"locus YFR010W, strain ubp6, active compounds read low",1
same,normalized growth,"locus YGL078C, strain dbp3, active compounds read low",1.02
same,normalized growth,"locus YGL086W, strain mad1, active compounds read low",1.01
same,normalized growth,"locus YGL167C, strain pmr1, active compounds read low",1
same,normalized growth,"locus YGL173C, strain kem1, active compounds read low",0.992
same,normalized growth,"locus YGL227W, strain vid30, active compounds read low",1
same,normalized growth,"locus YGL240W, strain doc1, active compounds read low",1.02
same,normalized growth,"locus YGL248W, strain PDE1, active compounds read low",1.02
same,normalized growth,"locus YGL253W, strain hxk2, active compounds read low",0.996
same,normalized growth,"locus YGR078C, strain PAC10, active compounds read low",1
same,normalized growth,"locus YGR135W, strain pre9, active compounds read low",0.99
same,normalized growth,"locus YGR252W, strain gcn5, active compounds read low",0.993
same,normalized growth,"locus YHR013C, strain ard1, active compounds read low",1
same,normalized growth,"locus YHR027C, strain rpn1, active compounds read low",0.991
same,normalized growth,"locus YHR030C, strain SLT2, active compounds read low",1.02 and 1.06
same,normalized growth,"locus YHR079C, strain IRE1 (second series), active compounds read low",1.01
same,normalized growth,"locus YHR079C, strain IRE1, active compounds read low",1.04
same,normalized growth,"locus YHR094C, strain hxt1, active compounds read low",1.02
same,normalized growth,"locus YHR129C, strain ARP1, active compounds read low",1.03
same,normalized growth,"locus YHR142W, strain chs7, active compounds read low",1.02
same,normalized growth,"locus YHR200W, strain rpn10, active compounds read low",1.02
same,normalized growth,"locus YIL066C, strain RNR3, active compounds read low",1.02
same,normalized growth,"locus YIL073C, strain SPO22, active compounds read low",1.04
same,normalized growth,"locus YIL125W, strain kgd1, active compounds read low",1.02
same,normalized growth,"locus YIR030C, strain dcg1, active compounds read low",1.01
same,normalized growth,"locus YJL092W, strain hpr5, active compounds read low",1.01
same,normalized growth,"locus YJL095W, strain BCK1 (second series), active compounds read low",0.998
same,normalized growth,"locus YJL095W, strain BCK1, active compounds read low",0.981 and 1.05
same,normalized growth,"locus YJL115W, strain asf1, active compounds read low",0.994
same,normalized growth,"locus YJL129C, strain trk1, active compounds read low",1.01
same,normalized growth,"locus YJL134W, strain LCB3, active compounds read low",1.03
same,normalized growth,"locus YJL154C, strain vps35, active compounds read low",1
same,normalized growth,"locus YJL164C, strain tpk1, active compounds read low",0.99
same,normalized growth,"locus YJL166W, strain qcr8, active compounds read low",0.98
same,normalized growth,"locus YJL168C, strain set2, active compounds read low",1.01
same,normalized growth,"locus YJL187C, strain SWE1 (second series), active compounds read low",1.02
same,normalized growth,"locus YJL187C, strain SWE1, active compounds read low",1
same,normalized growth,"locus YJR043C, strain POL32, active compounds read low",1.03
same,normalized growth,"locus YJR066W, strain TOR1, active compounds read low",1.01
same,normalized growth,"locus YKL009W, strain mrt4, active compounds read low",0.971
same,normalized growth,"locus YKL068W, active compounds read low",1.01
same,normalized growth,"locus YKL085W, strain MDH1 (second series), active compounds read low",1.01
same,normalized growth,"locus YKL085W, strain MDH1, active compounds read low",1.01
same,normalized growth,"locus YKL160W, strain elf1, active compounds read low",0.998
same,normalized growth,"locus YKR001C, strain vps1, active compounds read low",1.05
same,normalized growth,"locus YKR026C, strain gcn3, active compounds read low",1
same,normalized growth,"locus YKR091W, strain srl3, active compounds read low",1
same,normalized growth,"locus YLL001W, strain dnm1, active compounds read low",0.949
same,normalized growth,"locus YLL026W, active compounds read low",0.995
same,normalized growth,"locus YLL041C, strain sdh2, active compounds read low",1
same,normalized growth,"locus YLR027C, strain aat2, active compounds read low",0.989
same,normalized growth,"locus YLR039C, strain RIC1, active compounds read low",0.777
same,normalized growth,"locus YLR058C, strain SHM2, active compounds read low",1.02
same,normalized growth,"locus YLR102C, strain apc9, active compounds read low",1.01
same,normalized growth,"locus YLR113W, strain HOG1, active compounds read low",1.06
same,normalized growth,"locus YLR221C, strain rsa3, active compounds read low",0.976
same,normalized growth,"locus YLR258W, strain gsy2, active compounds read low",0.975
same,normalized growth,"locus YLR262C, strain YPT6 (second series), active compounds read low",0.502 (active)
same,normalized growth,"locus YLR262C, strain YPT6, active compounds read low",0.78
same,normalized growth,"locus YLR268W, strain sec22, active compounds read low",1.05
same,normalized growth,"locus YLR320W, strain mms22, active compounds read low",0.941
same,normalized growth,"locus YLR330W, strain CHS5, active compounds read low",1
same,normalized growth,"locus YLR342W, strain FKS1 (second series), active compounds read low",1.03
same,normalized growth,"locus YLR342W, strain FKS1, active compounds read low",0.986
same,normalized growth,"locus YLR357W, strain rsc2, active compounds read low",1.01
same,normalized growth,"locus YLR370C, strain arc18, active compounds read low",1
same,normalized growth,"locus YLR371W, strain rom2, active compounds read low",1.02
same,normalized growth,"locus YLR384C, strain iki3, active compounds read low",0.979
same,normalized growth,"locus YLR418C, strain cdc73, active compounds read low",1.03
same,normalized growth,"locus YML016C, strain PPZ1, active compounds read low",1.05
same,normalized growth,"locus YML032C, strain rad52, active compounds read low",0.977
same,normalized growth,"locus YML120C, strain ndi1, active compounds read low",0.996
same,normalized growth,"locus YML124C, strain tub3, active compounds read low",1.02
same,normalized growth,"locus YMR058W, strain fet3, active compounds read low",0.996
same,normalized growth,"locus YMR078C, strain ctf18, active compounds read low",1.02
same,normalized growth,"locus YMR125W, strain sto1, active compounds read low",1.02
same,normalized growth,"locus YMR129W, active compounds read low",0.989
same,normalized growth,"locus YMR205C, strain PFK2, active compounds read low",0.954
same,normalized growth,"locus YMR223W, strain ubp8, active compounds read low",1
same,normalized growth,"locus YMR231W, strain pep5, active compounds read low",0.99
same,normalized growth,"locus YMR307W, strain GAS1, active compounds read low",1.06
same,normalized growth,"locus YNL067W, strain RPL9B, active compounds read low",1.02
same,normalized growth,"locus YNL071W, strain lat1, active compounds read low",0.999
same,normalized growth,"locus YNL153C, strain GIM3, active compounds read low",1.02
same,normalized growth,"locus YNL183C, strain NPR1, active compounds read low",0.992
same,normalized growth,"locus YNL209W, strain ssb2, active compounds read low",0.994
same,normalized growth,"locus YNL233W, strain BNI4, active compounds read low",1
same,normalized growth,"locus YNL248C, strain rpa49, active compounds read low",0.98
same,normalized growth,"locus YNL250W, strain rad50, active compounds read low",1.02
same,normalized growth,"locus YNL271C, strain bni1, active compounds read low",1.02
same,normalized growth,"locus YNL298W, strain CLA4, active compounds read low",1.02
same,normalized growth,"locus YNL307C, strain MCK1, active compounds read low",1.02
same,normalized growth,"locus YNL322C, strain KRE1 (second series), active compounds read low",0.986
same,normalized growth,"locus YNL322C, strain KRE1, active compounds read low",1.01
same,normalized growth,"locus YNR049C, strain mso1, active compounds read low",1
same,normalized growth,"locus YNR052C, strain pop2, active compounds read low",0.996
same,normalized growth,"locus YOL012C, strain htz1",1.32
same,normalized growth,"locus YOL147C, strain pex11, active compounds read low",1.02
same,normalized growth,"locus YOR001W, strain rrp6, active compounds read low",0.977
same,normalized growth,"locus YOR061W, strain CKA2, active compounds read low",1.03
same,normalized growth,"locus YOR069W, strain VPS5, active compounds read low",1.01
same,normalized growth,"locus YOR070C, strain gyp1, active compounds read low",0.972
same,normalized growth,"locus YOR080W, strain dia2, active compounds read low",1
same,normalized growth,"locus YOR083W, strain WHI5, active compounds read low",0.983
same,normalized growth,"locus YOR106W, strain vam3, active compounds read low",1.04
same,normalized growth,"locus YOR136W, strain idh2, active compounds read low",1.02
same,normalized growth,"locus YOR144C, strain elg1, active compounds read low",1.02
same,normalized growth,"locus YOR184W, strain ser1, active compounds read low",1.02
same,normalized growth,"locus YOR231W, strain MKK1, active compounds read low",1.06
same,normalized growth,"locus YOR265W, strain rbl2, active compounds read low",0.993
same,normalized growth,"locus YOR270C, strain vph1, active compounds read low",1.02
same,normalized growth,"locus YOR290C, strain snf2, active compounds read low",0.994
same,normalized growth,"locus YOR316C, strain cot1, active compounds read low",1.02
same,normalized growth,"locus YPL051W, strain arl3, active compounds read low",0.956
same,normalized growth,"locus YPL078C, strain atp4, active compounds read low",0.987
same,normalized growth,"locus YPL106C, strain sse1, active compounds read low",1.01
same,normalized growth,"locus YPL240C, strain hsp82, active compounds read low",1
same,normalized growth,"locus YPL256C, strain CLN2, active compounds read low",1.05
same,normalized growth,"locus YPR119W, strain clb2, active compounds read low",1.02
same,normalized growth,"locus YPR141C, strain kar3, active compounds read low",1.02
same,normalized growth,"locus YPR163C, strain tif3, active compounds read low",1.01
same,normalized growth,"locus YPR167C, strain met16, active compounds read low",1.03
same,normalized growth,"strain wtn01, active compounds read low",1.07
